About 2,000 (36%) of roughly 5,500 compounds were called active. Inconclusive results (about 18%) are left out. Rule as the data show it: active = normalized growth mostly below about 0.91 (no sharp cut-off); inconclusive = no clear call, values can overlap the other calls; inactive = mostly above about 0.92. The list shows a part of the results.
Assay: chemical genetic growth profiling, strain panel (AID 1159580);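 also: tested at 20 µM; growth read once vehicle control cultures reached saturation at 30 °C; 1 = growth at the plate median or of vehicle wells; lower values mean less growth of the strain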
Details: growth OD

Measured: normalized growth

CC1(C)OC(=O)NC1=O
inactive: S. cerevisiae deletion strains, locus YJR075W, strain HOC1, active compounds read low 0.981 | S. cerevisiae deletion strains, locus YKL009W, strain mrt4, active compounds read low 0.966 | S. cerevisiae deletion strains, locus YKL068W, active compounds read low 0.988 | S. cerevisiae deletion strains, locus YKL085W, strain MDH1 (second series), active compounds read low 1.06 | S. cerevisiae deletion strains, locus YKL085W, strain MDH1, active compounds read low 1.06 | S. cerevisiae deletion strains, locus YKL160W, strain elf1, active compounds read low 1.01 | S. cerevisiae deletion strains, locus YKR001C, strain vps1, active compounds read low 1.01 | S. cerevisiae deletion strains, locus YKR026C, strain gcn3, active compounds read low 0.994 | S. cerevisiae deletion strains, locus YKR091W, strain srl3, active compounds read low 1.01 | S. cerevisiae deletion strains, locus YLL001W, strain dnm1, active compounds read low 1.02 | S. cerevisiae deletion strains, locus YLL026W, active compounds read low 1.01 | S. cerevisiae deletion strains, locus YLL041C, strain sdh2, active compounds read low 1.01 | S. cerevisiae deletion strains, locus YLR027C, strain aat2, active compounds read low 1.01 | S. cerevisiae deletion strains, locus YLR039C, strain RIC1, active compounds read low 1.02 | S. cerevisiae deletion strains, locus YLR058C, strain SHM2, active compounds read low 0.983 | S. cerevisiae deletion strains, locus YLR102C, strain apc9, active compounds read low 0.981 | S. cerevisiae deletion strains, locus YLR113W, strain HOG1, active compounds read low 1.02 | S. cerevisiae deletion strains, locus YLR221C, strain rsa3, active compounds read low 0.991 | S. cerevisiae deletion strains, locus YLR258W, strain gsy2, active compounds read low 1 | S. cerevisiae deletion strains, locus YLR262C, strain YPT6 (second series), active compounds read low 1.03 | S. cerevisiae deletion strains, locus YLR262C, strain YPT6, active compounds read low 0.97 | S. cerevisiae deletion strains, locus YLR268W, strain sec22, active compounds read low 0.989 | S. cerevisiae deletion strains, locus YLR320W, strain mms22, active compounds read low 0.975 | S. cerevisiae deletion strains, locus YLR330W, strain CHS5, active compounds read low 0.996 | S. cerevisiae deletion strains, locus YLR342W, strain FKS1 (second series), active compounds read low 1.04 | S. cerevisiae deletion strains, locus YLR342W, strain FKS1, active compounds read low 1.02 | S. cerevisiae deletion strains, locus YLR357W, strain rsc2, active compounds read low 1.03 | S. cerevisiae deletion strains, locus YLR370C, strain arc18, active compounds read low 1.02 | S. cerevisiae deletion strains, locus YLR371W, strain rom2, active compounds read low 0.98 | S. cerevisiae deletion strains, locus YLR384C, strain iki3, active compounds read low 1.01 | S. cerevisiae deletion strains, locus YLR418C, strain cdc73, active compounds read low 0.958 | S. cerevisiae deletion strains, locus YML016C, strain PPZ1, active compounds read low 0.997 | S. cerevisiae deletion strains, locus YML032C, strain rad52, active compounds read low 0.98 | S. cerevisiae deletion strains, locus YML120C, strain ndi1, active compounds read low 1.02 | S. cerevisiae deletion strains, locus YML124C, strain tub3, active compounds read low 0.983 | S. cerevisiae deletion strains, locus YMR058W, strain fet3, active compounds read low 1.03 | S. cerevisiae deletion strains, locus YMR078C, strain ctf18, active compounds read low 0.971 | S. cerevisiae deletion strains, locus YMR125W, strain sto1, active compounds read low 1.05 | S. cerevisiae deletion strains, locus YMR129W, active compounds read low 1.01 | S. cerevisiae deletion strains, locus YMR205C, strain PFK2, active compounds read low 1.02 | S. cerevisiae deletion strains, locus YMR223W, strain ubp8, active compounds read low 0.964 | S. cerevisiae deletion strains, locus YMR231W, strain pep5, active compounds read low 1.01 | S. cerevisiae deletion strains, locus YMR263W, strain SAP30, active compounds read low 0.981 | S. cerevisiae deletion strains, locus YMR307W, strain GAS1, active compounds read low 1.05 | S. cerevisiae deletion strains, locus YNL067W, strain RPL9B, active compounds read low 0.972 | S. cerevisiae deletion strains, locus YNL071W, strain lat1, active compounds read low 1 | S. cerevisiae deletion strains, locus YNL153C, strain GIM3, active compounds read low 0.989 | S. cerevisiae deletion strains, locus YNL183C, strain NPR1, active compounds read low 0.975 | S. cerevisiae deletion strains, locus YNL209W, strain ssb2, active compounds read low 0.996 | S. cerevisiae deletion strains, locus YNL233W, strain BNI4, active compounds read low 0.983 | S. cerevisiae deletion strains, locus YNL248C, strain rpa49, active compounds read low 1.07 | S. cerevisiae deletion strains, locus YNL250W, strain rad50, active compounds read low 0.967 | S. cerevisiae deletion strains, locus YNL271C, strain bni1, active compounds read low 0.966 | S. cerevisiae deletion strains, locus YNL298W, strain CLA4, active compounds read low 0.971 | S. cerevisiae deletion strains, locus YNL307C, strain MCK1, active compounds read low 0.983 | S. cerevisiae deletion strains, locus YNL322C, strain KRE1 (second series), active compounds read low 1.01 | S. cerevisiae deletion strains, locus YNL322C, strain KRE1, active compounds read low 1.01 | S. cerevisiae deletion strains, locus YNR049C, strain mso1, active compounds read low 1.01 | S. cerevisiae deletion strains, locus YNR052C, strain pop2, active compounds read low 0.971 | S. cerevisiae deletion strains, locus YOL006C, strain TOP1, active compounds read low 0.926 | S. cerevisiae deletion strains, locus YOL012C, strain htz1 0.866 | S. cerevisiae deletion strains, locus YOL147C, strain pex11, active compounds read low 0.973 | S. cerevisiae deletion strains, locus YOR001W, strain rrp6, active compounds read low 1.02 | S. cerevisiae deletion strains, locus YOR061W, strain CKA2, active compounds read low 0.994 | S. cerevisiae deletion strains, locus YOR069W, strain VPS5, active compounds read low 0.991 | S. cerevisiae deletion strains, locus YOR070C, strain gyp1, active compounds read low 0.999 | S. cerevisiae deletion strains, locus YOR080W, strain dia2, active compounds read low 1.02 | S. cerevisiae deletion strains, locus YOR083W, strain WHI5, active compounds read low 0.987 | S. cerevisiae deletion strains, locus YOR106W, strain vam3, active compounds read low 1.03 | S. cerevisiae deletion strains, locus YOR136W, strain idh2, active compounds read low 0.974 | S. cerevisiae deletion strains, locus YOR144C, strain elg1, active compounds read low 0.976 | S. cerevisiae deletion strains, locus YOR184W, strain ser1, active compounds read low 0.966 | S. cerevisiae deletion strains, locus YOR231W, strain MKK1, active compounds read low 1.04 | S. cerevisiae deletion strains, locus YOR265W, strain rbl2, active compounds read low 1.01 | S. cerevisiae deletion strains, locus YOR270C, strain vph1, active compounds read low 1.07 | S. cerevisiae deletion strains, locus YOR290C, strain snf2, active compounds read low 1.02 | S. cerevisiae deletion strains, locus YOR316C, strain cot1, active compounds read low 0.98 | S. cerevisiae deletion strains, locus YPL051W, strain arl3, active compounds read low 1.01 | S. cerevisiae deletion strains, locus YPL078C, strain atp4, active compounds read low 1.01 | S. cerevisiae deletion strains, locus YPL106C, strain sse1, active compounds read low 0.997 | S. cerevisiae deletion strains, locus YPL240C, strain hsp82, active compounds read low 0.996 | S. cerevisiae deletion strains, locus YPL256C, strain CLN2, active compounds read low 1.08 | S. cerevisiae deletion strains, locus YPR119W, strain clb2, active compounds read low 0.977 | S. cerevisiae deletion strains, locus YPR141C, strain kar3, active compounds read low 0.958 | S. cerevisiae deletion strains, locus YPR163C, strain tif3, active compounds read low 0.982 | S. cerevisiae deletion strains, locus YPR167C, strain met16, active compounds read low 0.972 | S. cerevisiae deletion strains, strain wtn01, active compounds read low 0.982 | S. cerevisiae strains, strain wild type, active compounds read low 0.998

— PubChem BioAssay AID1159580 (chemical genetic matrix, 2015)
